What all share (assay type): functional
For assay [1], the target named is Solute carrier family 2, facilitated glucose transporter member 1 (Homo sapiens) (UniProt P11166). Nature of the assay: ST_JUDE_LEISH: Cytotoxicity at 2uM final concentration against transgenic Leishmania Mexicana promastigotes LmGLUT1 that are glucose transport deficient and complemented with the human glucose transporter GLUT1. Activity is measured by DNA content using SYBR green in vitro.

Assay [2] has as its target Hexose transporter 1 (Plasmodium falciparum) (UniProt O97467). The assay is described as follows: ST_JUDE_LEISH: Cytotoxicity at 2uM final concentration against transgenic Leishmania Mexicana promastigotes LmPfHT that are glucose transport deficient and complemented with the Plasmodium falciparum hexose transporter. Activity is measured by DNA content using SYBR green in vitro.

For assay [3], the target named is Glucose transporter (Leishmania mexicana) (UniProt O61059). The assay is described as follows: ST_JUDE_LEISH: Cytotoxicity at 2uM final concentration against transgenic Leishmania Mexicana promastigotes LmGT2 that are glucose transport deficient and complemented with the L. Mexicana glucose transporter 2. Activity is measured by DNA content using SYBR green in vitro.

Here are results for 36 compounds from ChEMBL document CHEMBL3433997, “St. Jude Leishmania screening dataset” (2016).

Sequence of Solute carrier family 2, facilitated glucose transporter member 1 (Homo sapiens) (P11166 whole entry): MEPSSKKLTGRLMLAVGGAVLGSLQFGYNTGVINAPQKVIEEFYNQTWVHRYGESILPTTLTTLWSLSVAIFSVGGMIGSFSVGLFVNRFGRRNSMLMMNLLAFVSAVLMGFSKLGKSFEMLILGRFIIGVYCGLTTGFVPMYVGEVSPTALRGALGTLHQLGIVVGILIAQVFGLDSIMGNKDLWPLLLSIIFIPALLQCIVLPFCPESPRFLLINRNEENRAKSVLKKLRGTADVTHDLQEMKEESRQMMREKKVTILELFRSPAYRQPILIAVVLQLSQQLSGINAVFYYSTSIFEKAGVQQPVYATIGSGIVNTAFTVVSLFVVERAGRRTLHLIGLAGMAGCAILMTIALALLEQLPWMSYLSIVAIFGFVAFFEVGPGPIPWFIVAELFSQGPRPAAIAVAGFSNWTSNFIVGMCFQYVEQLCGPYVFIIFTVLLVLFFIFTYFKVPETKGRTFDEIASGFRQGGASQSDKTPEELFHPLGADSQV

By inhibition is commonly meant the change of the read-out against control, counted positive when it falls. Take `O=C(NCCCCCN1CCC(c2c[nH]c3ccccc23)CC1)c1ccc(-c2cccnc2)cc1`: the inhibition in assay [1] was 1.86%; in assay [2] it was 0.85%; in assay [3], 1.15%.

On to `Cc1cc(NC(=O)NCCN2CCC(NS(=O)(=O)c3ccccc3Cl)C2)c2ccccc2n1` (stereo not drawn), for which the figures for the inhibition in assay [1], in assay [2] and in assay [3] were -2.1%, 1.02% and 8.99%, respectively.

In the case of `O=C(NCC1CCN(Cc2ccc(F)cc2)C1)c1cc(-c2cccc(C(F)(F)F)c2)cs1` (stereo not drawn), the inhibition was -0.31% in assay [1], -1.16% in assay [2] and -6.61% in assay [3].

For the compound `CC(C)CNC(=O)c1cncc(-c2ccc(CNC3Cc4ccccc4C3)cc2)c1`, the inhibition is -0.34% in assay [1], 1.58% in assay [2] and -0.51% in assay [3].

Turning to `C[C@@H](N/C(=N\c1ccccc1Cl)Nc1ccc(C#N)cc1O)c1ccc(Br)cc1`, the inhibition in assay [1] is 6.22%; in assay [2], 5.06%; in assay [3] it was 3.66%.

For the compound `Oc1ccc(CNCC2CCN(CC3CCCCC3)CC2)cc1`, the inhibition in assay [1] stood at 5.22%; in assay [2] it was 0.53%; in assay [3], 5.43%.

In the case of `Cc1[nH]c2ccccc2c1C(=O)C(C)Sc1nnc(-c2ccccc2F)o1` (stereo not drawn), the inhibition in assay [1] is 2.5%; in assay [2], 1.95%; in assay [3], 3.81%.

For the compound `CCCc1ccc(S(=O)(=O)NC2CCN(C(=O)Nc3ccc(I)cc3)CC2)cc1`, the results for the inhibition in assay [1], in assay [2] and in assay [3] were 5.43%, 5.51% and 5.03%, respectively.

As to `CC1CC(NCCCNc2cc(=O)c3ccccc3[nH]2)c2c1cc(Cl)c(Cl)c2Cl` (stereo not drawn), the values for the inhibition in assay [1], in assay [2] and in assay [3] were -1.8%, -2.9% and 2.54%, respectively.

For `CNC(=O)CNC(=O)COc1cccc2ccccc12`, the inhibition in assay [1] was determined as 2.49%; in assay [2], 1.21%; in assay [3], 2.7%.

Regarding `COC(=O)c1cccc(NC(=O)NC2CCN(c3ccnc(Nc4ccc(F)cc4)n3)C2)c1` (stereo not drawn), the inhibition in assay [1] is 2.08%; in assay [2], 1.14%; in assay [3], -0.55%.

With `CCCN1CCc2c(sc3nc(SCC(=O)Nc4ccc(C)cc4)n(-c4ccc(C)cc4)c(=O)c23)C1`, the inhibition in assay [1] is 6.06%; in assay [2], 3.25%; in assay [3], 3.72%.

For `Cc1cc2nc(-c3ccc(/C=C/C(=O)NC4CCN(Cc5ccccc5)CC4)cc3)[nH]c2cc1C`, the inhibition is 0.58% in assay [1], -0.75% in assay [2] and -2.3% in assay [3].

Take `O=C(/C=C/c1ccc(Cl)c(Cl)c1)NCCCCCN1CCC(NC(=O)c2ccc(F)cc2)CC1`: the inhibition in assay [1] turned out to be 6.17%; in assay [2], 3.16%; in assay [3], 5.01%.

Turning to `CCn1cc(CN2CCCC(C(=O)Nc3ccc(-c4nc5ccccc5[nH]4)cc3)C2)cn1` (stereo not drawn), the inhibition in assay [1] came out at 3.25%; in assay [2], 3.52%; in assay [3], 2.06%.

As for `Cc1cc(C(=O)Nc2ccc3c(c2)CCN3C2CCN(Cc3cccc(F)c3F)C2)no1` (stereo not drawn), the inhibition in assay [1] was -0.4%; in assay [2] it was -0.88%; in assay [3], 0.24%.

For the compound `CCC(=O)N1CCc2cc(Br)cc(S(=O)(=O)N3CC(C)CC(C)C3)c21` (stereo not drawn), the figures for the inhibition in assay [1], in assay [2] and in assay [3] were 5.05%, 3.54% and 3.73%, respectively.

`O=C(NCC1CCC1)c1cnc(Nc2cccc(Cl)c2)nc1N1CCC1`: the inhibition in assay [1] worked out at 14.5%; in assay [2], 12.8%; in assay [3], 12.4%.

Take `COc1ccccc1N1CCN(Cc2c(O)ccc3cc(Br)ccc23)CC1`: the figures for the inhibition in assay [1], in assay [2] and in assay [3] were 5.54%, 4.31% and 6.16%, respectively.

Consider `CN(C)CCCN(C)c1cccc2c1nc(-c1cccnc1)n2CCNCc1ccccc1`, for which the inhibition in assay [1] was determined as 6.47%; in assay [2], 7.52%; in assay [3], 1.45%.

Take `CCCCCC(C)C(C)c1cc(O)c2c(c1)OC(C)(C)CC2=Cc1ccncc1` (stereo not drawn): the inhibition in assay [1] turned out to be 12.6%; in assay [2], 11.5%; in assay [3], 10.7%.

As to `COc1ccc(CNCc2cccc(-c3ccc(-c4nc5cccc(C)c5[nH]4)s3)c2)cc1`, the figures for the inhibition in assay [1], in assay [2] and in assay [3] were 3.18%, 2.97% and 2.36%, respectively.

In the case of `O=C(Nc1ccc(N2CCN(Cc3c[nH]c4cc(F)ccc34)CC2)cc1)c1ccccc1-c1ccc(C(F)(F)F)cc1`, the inhibition in assay [1] came to 7.38%; in assay [2], 4.06%; in assay [3], 3.31%.

Take `O=C(c1ccccc1F)N(Cc1ccc(Cl)cc1)c1ccccn1`: the inhibition in assay [1] was 6.82%; in assay [2], 7.84%; in assay [3], 9.29%.

Take `S=C(NCCN1CCOCC1)Nc1ccccc1`: the inhibition is -1.94% in assay [1], 0.47% in assay [2] and 0.17% in assay [3].

As for `CON=Cc1ccn(-c2ccc(O)c3c2C[C@H]2C[C@H]4[C@H](N(C)C)C(O)=C(C(N)=O)C(=O)[C@@]4(O)C(O)=C2C3=O)c1`, the figures for the inhibition in assay [1], in assay [2] and in assay [3] were 5.15%, 4.25% and 4.92%, respectively.

As for `O=C(Cc1ccccn1)Nc1cccc(-c2cccc(-c3nc4cc(C(F)(F)F)ccc4[nH]3)c2)c1`, the inhibition was 0.14% in assay [1], 1.02% in assay [2] and -0.1% in assay [3].

For the compound `O=S(=O)(NCCN1CCCC1)c1ccc(-c2cccc(CNCCc3cccs3)c2)cc1`, the results for the inhibition in assay [1], in assay [2] and in assay [3] were 5.24%, 5.07% and 3.91%, respectively.

In the case of `Oc1ccccc1N1CCN(c2ccc(-c3nc4ccccc4[nH]3)cn2)CC1`, the inhibition turned out to be 2.48% in assay [1], 1.99% in assay [2] and 0.57% in assay [3].

On to `COc1cc2nc(N3CCC(C(N)=O)CC3)nc(NCc3ccccc3)c2cc1OC`, for which the results for the inhibition in assay [1], in assay [2] and in assay [3] were 3.29%, 1.29% and 0.48%, respectively.

Regarding `COc1ccc2ccccc2c1CNCC1CCN(CC2CCCCC2)CC1`, the results for the inhibition in assay [1], in assay [2] and in assay [3] were 1.54%, -0.57% and -1.88%, respectively.

`Cc1cc(N(C)C)nc(Nc2ccc(NC(=O)Nc3ccccc3)cc2)n1`: the inhibition is 2.43% in assay [1], 3.74% in assay [2] and 4.26% in assay [3].

In the case of `C=C[C@H]1CN(CCCCCCC)CC[C@H]1CC(O)Cc1ccnc2cc(O)c(OC)cc12` (stereo partly drawn), the inhibition in assay [1] was -1.66%; in assay [2], -0.12%; in assay [3] it was 0.32%.

Regarding `CC(CCc1ccccc1)NCC(O)c1cccc(C(F)(F)F)c1` (stereo not drawn), the inhibition in assay [1] amounted to 5.1%; in assay [2], 5.17%; in assay [3] it was 3.76%.

For `CCN1CCN(C(=O)NC(C(=O)N(C)Cc2ccc(-c3ccc(C(F)(F)F)cc3)cc2)c2cccs2)C(=O)C1=O` (stereo not drawn), the inhibition in assay [1] turned out to be 1.34%; in assay [2] it was 0.77%; in assay [3] it was 1.3%.

Consider `CCNc1cc(C(=O)N[C@@H](Cc2ccc(F)c(F)c2)[C@H](O)CNCc2cccc(OC)c2)cc(N2CCCCS2(=O)=O)c1`, for which the inhibition was -0.26% in assay [1], 0.17% in assay [2] and -0.12% in assay [3].
